The values below come from PubChem BioAssay (Tox21).

Each structure is given as a SMILES string. Inconclusive results are not listed. A call without a number means that no potency is given here. Values without a mark were called inactive. Active and inactive are the calls of the source. Calls come from the whole dose curve; as a rule, active = well fitted cell-killing curve with a large enough effect in the repeat runs; inconclusive = weak or mixed curves, or effect the other way; inactive = flat fitted curve, though single readings scatter.
Potency is the fitted concentration of half-maximal effect.

A short description of the test: cAMP Responsive Elements (CRE) small molecule agonists, cell-based qHTS assay: qHTS cell viability counter screen (AID 2060914). Note: nearly all actives have a fitted effect of over 50% in size. To be noted: CRE-bla HEK293T viability, CellTiter-Glo luminescence, 5 h; series mostly up to 92.4 µM. In outline: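 Cytotoxicity was measured as ATP luminescence (CellTiter-Glo, 30 min at room temperature) in the same wells as the CRE-bla FRET read-out. HEK293T CRE-bla cells had 3 h compound exposure at 37C/5% CO2.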
Background: qHTS replaces the single test concentration by a dilution series.
For `CC(C)C(OC(=O)c1ccccc1)C(C)(C)COC(=O)c1ccccc1` (stereo not given), the Potency entry is “inactive”.
For `CCCC[C@H]1CN(CC2CCOCC2)C(=O)OC12CCN(C1(C)CCN(C(=O)c3c(C)ncnc3C)CC1)CC2`, the Potency result is “inactive”.
The same measure, in the same setting: then `CCC(C)n1ncn(-c2ccc(N3CCN(c4ccc(OC[C@H]5CO[C@](Cn6cncn6)(c6ccc(Cl)cc6Cl)O5)cc4)CC3)cc2)c1=O` (stereo not given in full), with “inactive”; and `Cc1ccc2c(c1)CCCN2`, with “inactive”; and `Cc1ccc(C)c(OCCCC(C)(C)C(=O)O)c1`, with “inactive”.
On to `Nc1ccc(Cl)c([N+](=O)[O-])c1`, for which the Potency result was “inactive”.
In the case of `C=C(C)[C@@H]1CC=C(C)CC1`, the Potency result is “inactive”.
Take `O=C(O)CCCCC(=O)O`: the Potency result is “inactive”.
With `Fc1ccccc1[C@@H](F)COC1CCC(Nc2ncnc3[nH]ncc23)CC1` (stereo not given in full), the Potency entry was “inactive”.
For the compound `C[Si](C)(C)O[Si](C)(C)O[Si](C)(C)C`, the Potency entry was “inactive”.
As to `CCC(Cc1c(I)cc(I)c(N)c1I)C(=O)O` (stereo not given), the Potency result was “inactive”.
As to `CN(C)Cc1cc(C(C)(C)C)c(O)c(C(C)(C)C)c1`, the Potency entry was “inactive”.
With `Cc1cccc(C(=O)O)c1[N+](=O)[O-]`, the Potency result was “inactive”.
For `N[C@@H](Cc1cc(I)c(Oc2ccc(O)c(I)c2)c(I)c1)C(=O)O`, the Potency entry is “inactive”.
As to `Nc1nc2ccc([N+](=O)[O-])cc2s1`, the Potency result was “inactive”.
Turning to `CC(C)Cc1ccccc1`, the Potency result is “inactive”.
Turning to `CCCCOCC(C)O` (stereo not given), the Potency result was “inactive”.
Turning to `C=C(C)C(=O)OCC(C)O` (stereo not given), the Potency result is “inactive”.
Turning to `O=C1CCCCCCCCCCCC(=O)OCCO1`, the Potency result is “inactive”.
With `O=C(Nc1cccc(C(F)(F)F)c1)c1cc(Br)cc(Br)c1O`, the Potency is 27.3 µM (active).
Regarding `NCC1CCC(C(=O)Oc2ccc(CCC(=O)O)cc2)CC1` (stereo not given), the Potency entry is “inactive”.
As for `CC(C)c1c(C(=O)Nc2ccccc2)c(-c2ccccc2)c(-c2ccc(F)cc2)n1CC[C@@H](O)C[C@@H](O)CC(=O)O`, the Potency result is “inactive”.
Still for that read-out and setting: the result for `CC1(C)OC(=O)Nc2ccc(Br)cc21` reads “inactive”; that for `CCCCCC1CCC(=O)O1` (stereo not given), “inactive”.
Same read-out and setting: the result for `CCOC(=O)c1ccc(N(C)C)cc1` reads “inactive”.
Consider `O=S(O)(O)=S`, for which the activity change, negative = cytotoxicity was 9.38% [at 8.39 µM].
For the compound `CCOCOCC`, the Potency entry was “inactive”.
On the same count and under the same terms, the result for `OC1OC[C@@H](O)[C@H](O)[C@H]1O` (stereo not given in full) reads “inactive”.
For `Nc1ccc(F)c([N+](=O)[O-])c1`, the Potency entry was “inactive”.
For `Cc1c(O)cccc1C(=O)N[C@@H](CSc1ccccc1)[C@H](O)CN1C[C@H]2CCCC[C@H]2C[C@H]1C(=O)NC(C)(C)C`, the Potency entry was “inactive”.
The same measure, in the same setting: the result for `CC1(C)OC[C@@H](COC(=O)CCc2ccc(OC[C@@H](O)CNCCNC(=O)N3CCOCC3)cc2)O1` reads “inactive”; that for `CC(=O)OC/C=C/c1ccccc1`, “inactive”; that for `O=C(O)Cc1ccc(CCNS(=O)(=O)c2ccc(Cl)cc2)cc1`, “inactive”.
On the same count and under the same terms, then `CCCCc1ncc(/C=C(\Cc2cccs2)C(=O)O)n1Cc1ccc(C(=O)O)cc1`, with “inactive”; and `OCCN1CCN(CCCN2c3ccccc3Sc3ccc(Cl)cc32)CC1`, with “inactive”; and `CC(C(=O)O)c1ccc(C(=O)c2ccccc2)s1` (stereo not given), with “inactive”.
With `CC(C(O)c1ccccc1)N(C)CCOC(c1ccccc1)c1ccccc1` (stereo not given), the Potency entry is “inactive”.
The same measure, in the same setting: the result for `NCCNCCO` reads “inactive”.
`CC(C)CC(O)CC(C)C`: the Potency result was “inactive”.
For the compound `Cc1cccc(C)c1NC(=O)C(C)N` (stereo not given), the Potency result is “inactive”.
